Most compounds without a hit are left out; they make up all but 4% or so of the library.
DENV2 CPE = inhibitors of DENV2 cytopathic effect; 1.7% of 350,000 active; DENV2-infected cells, cytopathic effect rescue, plate reader; AID 651640; CPE inhibition, % at 9.99 µM; in the data active means CPE inhibition above about 20%, passing the limit was not always enough; inconclusive means no clear call, values can overlap the other calls; tested in BHK-21 cells
ERAP1 inh = inhibitors of human ERAP1 aminopeptidase | 0.15% of 340,000 active | Q9NZ08 | recombinant ERAP1, Leu-AMC fluorescence, 60 min | AID 652197 | inhibition, % at 10.7 µM;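 active means mean replicate inhibition of at least 30%, or all replicates individually reaching that 30% level; inactive means mean below 30% and not every replicate reaching it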
Target sequence (Q9NZ08 whole entry, looked up): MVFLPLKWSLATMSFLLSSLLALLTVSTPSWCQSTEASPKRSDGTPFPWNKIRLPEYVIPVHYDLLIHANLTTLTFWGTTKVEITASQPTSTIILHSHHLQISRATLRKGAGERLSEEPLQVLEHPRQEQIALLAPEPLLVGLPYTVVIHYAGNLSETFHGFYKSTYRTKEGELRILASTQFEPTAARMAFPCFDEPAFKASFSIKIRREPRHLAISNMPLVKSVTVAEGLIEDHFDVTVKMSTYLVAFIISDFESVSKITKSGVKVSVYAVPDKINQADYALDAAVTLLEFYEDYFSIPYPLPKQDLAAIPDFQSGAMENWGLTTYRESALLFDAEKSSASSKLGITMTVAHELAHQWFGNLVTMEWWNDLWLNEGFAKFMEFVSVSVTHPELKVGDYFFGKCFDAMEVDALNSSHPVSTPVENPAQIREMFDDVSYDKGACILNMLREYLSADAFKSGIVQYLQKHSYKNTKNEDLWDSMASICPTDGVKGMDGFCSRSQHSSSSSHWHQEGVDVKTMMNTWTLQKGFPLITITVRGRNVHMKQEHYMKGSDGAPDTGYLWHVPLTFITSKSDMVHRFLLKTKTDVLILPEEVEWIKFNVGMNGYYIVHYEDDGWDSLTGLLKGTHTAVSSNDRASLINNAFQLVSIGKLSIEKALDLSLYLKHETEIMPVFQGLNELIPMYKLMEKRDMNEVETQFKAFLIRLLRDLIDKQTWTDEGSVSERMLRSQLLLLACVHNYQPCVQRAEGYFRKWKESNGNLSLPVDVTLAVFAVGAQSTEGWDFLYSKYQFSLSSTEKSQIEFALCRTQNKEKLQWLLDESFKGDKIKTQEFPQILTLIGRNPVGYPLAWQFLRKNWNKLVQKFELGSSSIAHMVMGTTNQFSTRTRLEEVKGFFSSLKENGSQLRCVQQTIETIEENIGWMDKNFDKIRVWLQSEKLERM
MLL AF4-AF9 inh = MLL-AF4/AF9 protein interaction inhibition; P42568; AlphaScreen, biotin-AF4 peptide binding to FLAG-AF9; inhibition, % at 10 µM; 0.47% of 350,000 active;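 active means every replicate reaching a set inhibition limit, whatever the replicate mean, cut at about 25% in these data; inconclusive means mean inhibition reaches that limit but some replicates miss it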
FGF22 binding = binders of recombinant human FGF22 by thermal shift. Q9HCT0. SYPRO orange fluorescence; percent of sucrose octasulfate shift, DMSO zero. 1.5% of 340,000 active. AID 651658. activity (Tm shift, normalised), % at 9.99 µM;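 active means mean Tm shift, scaled 0 neutral to 100 positive control, at about 1.3% or above, every replicate too, limit read from the data; inconclusive means no clear call, values can overlap the other calls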
RAD52 anneal inh = blocks human RAD52 DNA annealing. P43351. recombinant RAD52 DNA annealing, FRET fluorescence. inhibition, % at 18.7 µM. 0.46% of 360,000 active;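 active means every replicate showing at least 50% inhibition; inconclusive means mean inhibition at least 50% but not in every replicate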
Numbers stand for hits; n = inactive; u = inconclusive; x = no result shown; ! = a repeat was not active.

SMILES	DENV2 CPE	ERAP1 inh	MLL AF4-AF9 inh	FGF22 binding	RAD52 anneal inh
Cc1cc(C)n2nc(SCc3nnc(-c4cccs4)o3)nc2n1	n	n	n	43.2	n
CCCNC(=O)N1[C@H](CNC(=O)c2cccc(F)c2)[C@@H](c2ccccc2)[C@@H]1CO	43.2	x	x	x	x
Cc1noc(C)c1NC(=O)NCC[C@@H]1CC[C@H](NC(=O)Nc2cccc(Cl)c2)[C@H](CO)O1	n	n	n	n	n
C[C@H]1CN([C@@H](C)CO)C(=O)c2cc(C#CCN(C)C)cnc2O[C@H]1CN(C)Cc1cccc(F)c1	n	n	n	n	n
O=C(Nc1ccccc1)C1=C[C@H](c2csc3ccccc23)C[C@H](OCCCCO)O1	20!	n	n	n	n
O=c1cnnc(N/N=C/c2ccc3c(c2)OCO3)[nH]1	n	x	n	n	n
CCOC(=O)c1c(C)[nH]c(C)c1C(=O)COC(=O)c1cc(OC)cc(OC)c1	x	n	n	59	n
C[C@H]1CN([C@@H](C)CO)C(=O)Cc2cc(NC(=O)Nc3cccc4ccccc34)ccc2O[C@@H]1CN(C)Cc1ccc(C(F)(F)F)cc1	n	n	n	n	n
CO[C@H]1CN(C)C(=O)c2ccc(NC(=O)C3CC3)cc2OC[C@H](C)N(C)C[C@H]1C	n	n	n	n	n
Cc1ccc(NC(=O)CN(C)C(=O)c2ccc(NC(=O)CC3SC(N4CCCC4)=NC3=O)cc2)cc1 (centres undefined)	n	n	n	44.3	n
CO[C@H](CN(C)S(=O)(=O)c1ccc(C)cc1)[C@@H](C)CN(C(=O)Nc1ccccc1F)[C@@H](C)CO	n	n	n	n	n
CCCCc1c(-c2ccccc2OC)ncn1CCc1ccccc1OC	n	n	n	n	n
O=C(Nc1ccc(F)cc1)N1CC(=O)N2[C@H](CO)[C@@H](c3ccc(C#Cc4cccnc4)cc3)[C@@H]2C1	n	n	n	x	n
COc1ccc(NC(=O)N(C)C[C@H]2OCCCC[C@@H](C)Oc3ccc(NC(=O)Nc4ccc(F)cc4)cc3C(=O)N([C@H](C)CO)C[C@@H]2C)cc1	n	n	n	n	n
C[C@@H]1CN([C@H](C)CO)C(=O)c2cc(NS(=O)(=O)c3ccc(F)cc3)ccc2O[C@H]1CN(C)Cc1ccc(C(=O)O)cc1	n	n	n	n	n
COc1ccc(S(=O)(=O)N(C)C[C@@H]2Oc3ccc(N(C)C)cc3CC(=O)N([C@H](C)CO)C[C@H]2C)cc1	30.2	n	n	n	n
O=Cc1ccc(-c2ccccc2C(=O)O)o1	n	n	n	43.1	n
O=C(C[C@H]1CC[C@@H]2NC[C@@H](O)COC[C@H]2O1)NCCc1ccncc1	n	x	x	n	x
COc1ccc2sc(N(CCN(C)C)C(=O)/C=C/c3cccs3)nc2c1	n	n	33	n	n
Cc1noc(C)c1NC(=O)N(C)C[C@@H]1Oc2ccc(NC(=O)CCN3CCOCC3)cc2C(=O)N([C@H](C)CO)C[C@@H]1C	n	n	n	n	n
C[C@@H]1CCCCO[C@H](CN(C)CC2CC2)[C@@H](C)CN([C@H](C)CO)C(=O)c2cc(NC(=O)CCC(F)(F)F)ccc2O1	n	n	n	n	n
Cc1ccc(S(=O)(=O)Nc2cccc3c2O[C@H](CN(C)S(=O)(=O)c2cccs2)[C@@H](C)CN([C@@H](C)CO)C3=O)cc1	63.3	n	n	n	n
COC(=O)c1ccc([C@H]2CC(=O)O2)cc1	76.0	n	n	n	n
CC(C)NC(=O)Nc1ccc2c(c1)C(=O)N([C@H](C)CO)C[C@@H](C)[C@H](CN(C)C(=O)Nc1ccc(C(F)(F)F)cc1)OCCCC[C@@H](C)O2	50	n	n	n	n
CS(=O)(=O)c1nc(S(=O)(=O)c2ccc(Cl)cc2)c(N2CCC3(CC2)OCCO3)s1	n	n	n	n	n
SMILES	DENV2 CPE	ERAP1 inh	MLL AF4-AF9 inh	FGF22 binding	RAD52 anneal inh
C[C@@H]1CN([C@H](C)CO)C(=O)c2cc(C#CC3CC3)cnc2O[C@@H]1CN(C)Cc1ccccc1C(=O)O	u	n	n	n	n
CCOc1ccc(NC(=O)Nc2cnccn2)cc1	n	n	n	43.5	n
C[C@@H]1CN([C@@H](C)CO)C(=O)Cc2cc(NC(=O)Nc3ccc4c(c3)OCO4)ccc2O[C@H]1CN(C)Cc1ccc2c(c1)OCO2	n	n	25	n	n
C[C@@H]1CCCCO[C@@H](CN(C)Cc2ccc(C(F)(F)F)cc2)[C@@H](C)CN([C@H](C)CO)C(=O)c2cc(NC(=O)c3ccccc3)ccc2O1	25.1	n	n	n	n
C/C=C/CN(C(=O)C#Cc1ccccc1)[C@H](CO[Si](C)(C)C(C)(C)C)c1ccccc1	n	n	n	n	n
CCOC(=O)/C(C)=N/NC(=O)c1cccc([N+](=O)[O-])c1	n	n	n	44.2	n
CS(=O)(=O)Nc1ccc2c(c1)[C@H]1C[C@@H](CC(=O)N3CCOCC3)O[C@H](CO)[C@H]1O2	n	n	n	n	n
Cc1[nH]c2ccccc2c1CC#N	n	n	n	n	n
CCCNC(=O)N[C@H]1C=C[C@H](CC(=O)NCCc2ccccc2)O[C@@H]1CO	n	n	n	n	n
C[C@@H]1CN([C@@H](C)CO)C(=O)c2cc(NS(=O)(=O)c3ccc(Cl)cc3)ccc2O[C@H]1CN(C)Cc1ccccc1	n	n	25.0	n	n
CSc1nnc(-c2cccs2)n1C	n	n	n	43.0	n
Cn1cnc(S(=O)(=O)N[C@@H]2CC[C@H](CC(=O)Nc3ccc(-c4ccccc4)cc3)O[C@H]2CO)c1	n	n	n	n	n
C[C@H](CO)N1C[C@H](C)[C@@H](CN(C)Cc2ccc(-c3ccccc3)cc2)Oc2ccc(NC(=O)NC3CCCCC3)cc2C1=O	n	n	n	n	89
O=C(C[C@@H]1CC[C@@H](NS(=O)(=O)c2cccc(F)c2)[C@@H](CO)O1)N1CCCCC1	n	n	n	n	n
COc1ccc2c3c([nH]c2c1)[C@H](CO)N(C(=O)Nc1cccc(F)c1)CC31CN(CC2CC2)C1	24.8	n	28.9	n	n
C=CC(COCc1ccccc1)N(Cc1ccc(OC)cc1)S(=O)(=O)c1ccccc1Br (centres undefined)	n	n	n	n	n
O=C(c1ccccc1)N1CC2(C1)[C@@H](c1ccccc1)[C@@H](CO)N2Cc1ccccn1	21.0	n	n	n	n
COc1cccc(C(=O)Nc2ccc3c(c2)C(=O)N(C)C[C@H](OC)[C@H](C)CN(C(C)=O)[C@@H](C)CO3)c1	n	n	n	n	n
CN(C)c1cccc(C(=O)Nc2cc(C(F)(F)F)ccc2-n2cnc3ccccc32)c1	24.9	n	n	n	n
CO[C@H]1CN(C)C(=O)c2ccc(NC(=O)Nc3cc(Cl)cc(Cl)c3)cc2OC[C@H](C)NC[C@H]1C	n	n	n	n	54
C[C@H]1CN([C@@H](C)CO)C(=O)c2cc(-c3ccncc3)cnc2O[C@@H]1CN(C)C(=O)c1ccc(F)cc1	n	n	n	n	n
CCCN1C[C@H](C)[C@H](OC)CN(C)C(=O)c2ccc(NC(=O)C3CCOCC3)cc2OC[C@@H]1C	n	n	n	x	n
N#C[C@H]1[C@@H](c2ccccc2-c2ccccc2F)[C@H](CO)N1C(=O)C1CC1	26	n	n	n	n
O=C(C[C@H]1C=C[C@H](NC(=O)c2ccccc2)[C@H](CO)O1)NCc1ccc(Oc2ccccc2)cc1	31	n	n	n	n
CCC(=O)N1CC2(C1)[C@H](c1ccccc1)[C@@H](CO)N2C(=O)c1ccncc1	23.0	n	n	n	n
CN1C[C@@H]2[C@H](c3ccccc31)[C@H](CO)N2C(=O)CN1CCOCC1	37.2	n	n	n	n
CO[C@@H]1CN(C)C(=O)c2ccc(NS(=O)(=O)c3ccc(Oc4ccccc4)cc3)cc2OC[C@H](C)NC[C@H]1C	n	n	n	n	n
